The target of test [1] is Glutathione peroxidase 1 (Homo sapiens) (UniProt P07203). Kind of test: Primary qHTS Assay for Inhibitors of Recombinant Selenoprotein Glutathione Peroxidase 1 (GPX1) (AID 1845191). Also: nearly all actives have a fitted effect of over 65% in size. Also: potency is read from the fitted curve at half-maximal effect. A digest of the protocol: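 Recombinant GPX1 (10 nM final) was preincubated with compound for 30 min at room temperature, then reacted with 1 mM GSH, 0.5 mM CHP, 0.5 mM NADPH and 100 nM glutathione reductase; NADPH fluorescence (340/450 nm) was read at 0 and 15 min.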
Glutathione peroxidase 1 (Homo sapiens), sequence (P07203 whole entry, looked up): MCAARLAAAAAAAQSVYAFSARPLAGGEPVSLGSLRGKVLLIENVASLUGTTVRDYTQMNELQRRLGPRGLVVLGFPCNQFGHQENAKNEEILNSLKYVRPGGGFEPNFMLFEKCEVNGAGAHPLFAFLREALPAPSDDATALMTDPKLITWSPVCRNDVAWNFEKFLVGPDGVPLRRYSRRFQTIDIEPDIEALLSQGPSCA
(qHTS replaces the single test concentration by a dilution series.)

In test [2] the target is Phospholipid hydroperoxide glutathione peroxidase GPX4 (Homo sapiens) (UniProt P36969). The test can be described thus: Primary qHTS Assay for Inhibitors of Recombinant Selenoprotein Glutathione Peroxidase 4 (GPX4) (AID 1845192). Also: nearly all actives have a fitted effect of over 65% in size. As to activity change, negative = inhibition: series mostly up to about 50 µM. A digest of the protocol: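 GR-coupled readout: 100 nM GR, 1 mM GSH, 0.5 mM NADPH; NADPH fluorescence (ex 340/em 450 nm) read at t=0 and after 15 min RT. GPX4 200 nM, preincubated 30 min with compound; substrate 0.5 mM CHP.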
Phospholipid hydroperoxide glutathione peroxidase GPX4 (Homo sapiens), sequence (P36969 whole entry, looked up): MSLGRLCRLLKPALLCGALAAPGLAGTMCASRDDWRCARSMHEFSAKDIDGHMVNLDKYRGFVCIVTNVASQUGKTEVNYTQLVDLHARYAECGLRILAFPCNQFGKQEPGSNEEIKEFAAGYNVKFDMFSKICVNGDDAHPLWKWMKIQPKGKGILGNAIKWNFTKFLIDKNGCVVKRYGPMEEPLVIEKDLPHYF

The target in test [3] is Luciferin 4-monooxygenase (Photinus pyralis) (UniProt P08659). Kind of test: Primary firefly luciferase (FLuc) qHTS assay for identification of artifact compounds. (AID 1845220). Also: nearly all actives have a fitted effect of over 60% in size. As to activity change, negative = inhibition: series mostly up to about 54 µM. Particulars: outcome: dose series up to 54.1 µM. The procedure, abridged: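 In this counter-screen for luciferase artifacts, test compounds met substrate (10 uM each luciferin and ATP) before 10 nM enzyme started the reaction. Light output was measured 5 min later.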

The nature of test [4]: Primary fluorescence-based thiol-reactive (MSTI) qHTS assay for identification of artifact compounds. (AID 1845221). Also: nearly all actives have a fitted effect of over 65% in size. Also: potency is read from the fitted curve at half-maximal effect. A digest of the protocol: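 MSTI probe at 4 uM final in 2% DMSO/PBS pH 7.4; compounds, 1 h at room temperature in dark. Fluorescence Ex/Em 525/598 nm, normalised to Acetyl-MSTI and MSTI, fitted to 4-parameter Hill.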

The record followed here is PubChem BioAssay (NCATS).

Where “and” joins values, the source holds several entries; their conditions need not be identical. Equal entries are not always repeated. Results filed as inconclusive are left out. A call without a number means that no potency is given here. Some structures have more than one record in an assay (separate samples or runs), and their calls can disagree. Calls of active or inactive are those of the source. Calls follow the shape of the dose curve; as a rule, active = well fitted curve in the direction sought with a large enough effect; inconclusive = small, poorly fitted or top-dose-only effect, or another doubt; inactive = no such curve, though single readings can be large; an effect the other way counts as inactive or inconclusive.

Regarding `Cn1c(=O)c2c(ncn2CC(O)CO)n(C)c1=O` (stereo unspecified), the Potency result in test [1] and in test [2] was “inactive” each time.

With `CCCOc1ccc(C(=O)OCCN(CC)CC)cc1N`, the Potency result in test [1] and in test [2] was “inactive” each time.

`CC(C(=O)O)c1ccc2c(c1)CC(=O)c1ccccc1S2` (stereo unspecified): the Potency entry in test [1] is “inactive and 16.1 µM (active)”. For the same compound, the Potency entry in test [2] and in test [4] was “inactive” in each case. Besides, in test [3], the result was inactive.

`CNCC[C@H](Oc1cccc2ccccc12)c1cccs1`: in test [2], the Potency entry is “inactive”.

With `C#CCN[C@@H]1CCc2ccccc21`, the Potency result in test [1] and in test [2] was “inactive” in each case.

Take `Cc1cccc(Nc2ccncc2S(=O)(=O)NC(=O)NC(C)C)c1`: the Potency result in test [1] and in test [2] was “inactive” each time.

Take `CC1(C)[C@H](C(=O)O)N2C(=O)C[C@H]2S1(=O)=O`: the Potency entry in test [1], in test [2] and in test [4] was “inactive” in each case. In test [3], the compound was classed as inactive.

`Cc1nnc(NS(=O)(=O)c2ccc(N)cc2)s1`: the Potency entry in test [1] and in test [2] was “inactive” throughout.

As for `CC1=CC(=O)c2ccccc2C1=O`, the Potency entry in test [2] was “inactive”.

With `CCCc1cc(C(N)=S)ccn1`, the Potency result in test [1] and in test [2] was “inactive” each time.

Regarding `O=C(NCC1CN(c2ccc(N3CCOCC3=O)cc2)C(=O)O1)c1ccc(Cl)s1` (stereo unspecified), the Potency result in test [1], in test [2] and in test [4] was “inactive” each time. Besides, the outcome in test [3] was inactive.

For the compound `CNC(=O)c1cc(Oc2ccc(NC(=O)Nc3ccc(Cl)c(C(F)(F)F)c3)cc2)ccn1`, the Potency result in test [1], in test [2] and in test [4] was “inactive” throughout. In addition, the compound was called inactive in test [3].

Take `O=C(O)c1cn(C2CC2)c2cc(N3CCNCC3)c(F)cc2c1=O`: the outcome in test [1] was “inactive [at 9.52 µM]”. Moreover, the Potency entry in test [2] is “inactive”.

Turning to `CC[C@H](C)C(=O)O[C@H]1C[C@@H](C)C=C2C=C[C@H](C)[C@H](CC[C@@H]3C[C@@H](O)CC(=O)O3)[C@H]21`, the Potency result in test [1], in test [2] and in test [4] was “inactive” each time. In addition, the compound was called inactive in test [3].

Consider `CCCc1nc(C)c2c(=O)[nH]c(-c3cc(S(=O)(=O)N4CCN(CC)CC4)ccc3OCC)nn12`, for which the Potency entry in test [1] and in test [2] was “inactive” throughout.

In the case of `N[C@@H](C(=O)N[C@@H]1C(=O)N2C(C(=O)O)=C(Cl)CS[C@H]12)c1ccccc1`, in test [2], the activity change, negative = inhibition is 3.64% [at 9.73 µM] (inactive).

Take `O[C@@H](CNC[C@H](O)[C@H]1CCc2cc(F)ccc2O1)[C@@H]1CCc2cc(F)ccc2O1`: the Potency result in test [1] and in test [2] was “inactive” throughout.

Turning to `CC1=NN(c2ccccc2)C(=O)C1`, the Potency entry in test [1] and in test [2] was “inactive” throughout. Moreover, in test [3], the compound was called inactive. In test [4], the Potency is 8.44 µM (active).

Take `CN(C)CCc1c[nH]c2ccc(CS(=O)(=O)N3CCCC3)cc12`: the Potency entry in test [1] and in test [2] was “inactive” throughout.

Regarding `O=C(O)CCn1c2c(c3ccccc31)C[C@H](NS(=O)(=O)c1ccc(F)cc1)CC2`, the Potency result in test [1] and in test [2] was “inactive” throughout. The call in test [3] was inactive. Moreover, the Potency in test [4] is 1.68 µM (active).

For the compound `CCCCc1oc2ccc(NS(C)(=O)=O)cc2c1C(=O)c1ccc(OCCCN(CCCC)CCCC)cc1`, the Potency entry in test [1] and in test [2] was “inactive” each time. Besides, the compound was called inactive in test [3].

With `COc1ccc(C(=O)CC(=O)c2ccc(C(C)(C)C)cc2)cc1`, the Potency result in test [1] and in test [2] was “inactive” in each case.

Consider `CCn1cc(C(=O)O)c(=O)c2cc(F)c(N3CCNCC3)nc21`, for which the Potency result in test [1] and in test [2] was “inactive” throughout.

On to `CN(CCOc1ccc(CC2SC(=O)NC2=O)cc1)c1ccccn1` (stereo unspecified), for which the Potency result in test [1] and in test [2] was “inactive” in each case.

In the case of `Nc1[nH]c(=O)ncc1F`, the Potency result in test [1] and in test [2] was “inactive” throughout.

For the compound `CC(=O)[C@H]1CC[C@H]2[C@@H]3CCC4=CC(=O)CC[C@]4(C)[C@H]3CC[C@]12C`, the Potency entry in test [1] and in test [2] was “inactive” each time.

Regarding `NC(=O)N1c2ccccc2CC(=O)c2ccccc21`, the Potency entry in test [2] was “inactive”.

`COc1nc(N)nc2c1ncn2[C@@H]1O[C@H](CO)[C@@H](O)[C@@H]1O`: the Potency result in test [1] and in test [2] was “inactive” throughout.

For the compound `Cc1onc(-c2ccccc2Cl)c1C(=O)N[C@@H]1C(=O)N2[C@@H]1SC(C)(C)[C@@H]2C(=O)O`, the Potency entry in test [1], in test [2] and in test [4] was “inactive” in each case. Moreover, in test [3], the result was inactive.
